Test results from PubChem BioAssay.
Activity calls are given as the source filed them. The rule behind the calls is not given here. Numbered stars: 1 amine (or outer) side, 2 acyl side, 3 side chain; on linkers, the order of the positions; unused ones are H or OH. Bridge positions count the residues as written; N and C are the ends. Square brackets hold non-standard residues; d marks the D form. Peptide text beside a SMILES is read from it. * marks the point of attachment. ξ: configuration not given here. ΔAla(Z-3-ureido) = NC(=O)N/C=C(\N)C(=O)O; X2 = NC1=NC(O)CC(C(N[*:1])C(=O)[*:2])N1; ξβ3hOrn = NCCCC(N)CC(=O)*; Dap = NC[CH](N)C(=O)O

Experiment: compounds altering viability of human ES cells (AID 493140);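 note: cells exposed to compounds for four days before counting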
Settings: human embryonic stem cell survival screen; stronger effect = higher value

SMILES | survival
CCCCC/C=C\C[C@@H]1O[C@H]1/C=C/C(O)C/C=C\CCCC(=O)O (stereo not given in full) | 93.9 (inactive)
CO/N=C(/C(=O)N[C@@H]1C(=O)N2C(C(=O)[O-])=C(C[N+]3(C)CCCC3)CS[C@H]12)c1csc(N)n1 | 5.92 (inactive)
NC(=O)c1ccc[n+]([C@H]2O[C@@H](COP(=O)([O-])OP(=O)(O)OC[C@H]3O[C@@H](n4cnc5c(N)ncnc54)C(O)[C@H]3O)C(O)[C@H]2O)c1 (stereo not given in full) | 4.5 (inactive)
O=C(O)CCC/C=C\C/C=C\C=C\[C@@H](O)C/C=C\CCCCCO | 89.3 (inactive)
CCCCC/C=C\C=C\[C@@H](O)C/C=C\C/C=C\CCCC(=O)O | 81.2 (inactive)
CC(C)C[C@H](NC(=O)[C@H](CCC(=O)O)NC(=O)CNC(=O)c1ccc(/C=C/C(=O)O)cc1)C(N)=O | 88.2 (inactive)
CCCCC/C=C\C[C@@H]1O[C@H]1C(O)/C=C\C/C=C\CCCC(=O)O (stereo not given in full) | 86.8 (inactive)
CCCCC[C@H](O)/C=C/C=C/C=C/[C@@H](O)C/C=C\CCCC(=O)O | 92.6 (inactive)
CCO[C@@H]1O[C@H](C(COCc2ccccc2)OCc2ccccc2)[C@@H](OCc2ccccc2)C1O (stereo not given in full) | 10.8 (inactive)
CCCCCC(O)/C=C/C=C\CCCCCCCC(=O)O (stereo not given) | 49.5 (inactive)
COC1C(O)CC(=O)OC(C)CC=CC=CC(OC2CCC(N(C)C)C(C)O2)C(C)CC(CC=O)C1OC1OC(C)C(OC2CC(C)(O)C(O)C(C)O2)C(N(C)C)C1O (stereo not given) | 3.42 (inactive)
C[C@@H](O)CCC[C@H](O)/C=C/[C@H]1[C@H](O)CC(=O)[C@@H]1C/C=C\CCCC(=O)O | 111 (inactive)
CCCCCCCC/C=C\C/C=C\C=C\C(O)CCCC(=O)O (stereo not given) | 116 (inactive)
CCNC1CC(N)C(OC2OC(CN)=CCC2N)C(O)C1OC1OCC(C)(O)C(NC)C1O (stereo not given) | 17.9 (inactive)
CCCCC[C@H](O)/C=C/[C@@H]1[C@@H](CC(=O)CCC(=O)O)[C@@H](O)C[C@H]1O | 104 (inactive)
CCCCC[C@H](O)/C=C/C=C\C/C=C\CCCCCCC(=O)O | 102 (inactive)
CCCCCC[C@@H](O)C/C=C\CCCCCCCC(=O)O | 85.1 (inactive)
CC/C=C\C[C@H](O)/C=C/C=C\C/C=C\C/C=C\CCCC(=O)O | 122 (inactive)
O=P(O)(O)C(O)c1ccc2ccccc2c1 (stereo not given) | 93.4 (inactive)
CCCCCCCCC1OC1CCCCCCCC(=O)O (stereo not given) | 92.8 (inactive)

SMILES | survival
CCCCC/C=C\C/C=C\C=C\[C@@H](O)C/C=C\CCCC(=O)O | 129 (inactive)
O=C(O)c1cc(NCc2cc(O)ccc2O)ccc1O | 90.2 (inactive)
C=Cc1c(C)c2cc3nc(cc4[nH]c(cc5nc(cc1[nH]2)C(C)=C5CCC(=O)O)c(CCC(=O)OC)c4C)[C@@]1(C)C3=CC=C(C(=O)OC)C1C(=O)OC (stereo not given in full) (tested in a mixture with another compound) | 12.9 (inactive)
C[C@@]1(O)CCOC(=O)C1 | 4.42 (inactive)
Cc1cc(=O)c2c(O)c3c(O)cc(O)c4c5c(O)cc(O)c6c(O)c7c(=O)cc(C)c8c1c2c(c34)c(c65)c78 | 52.2 (inactive)
Nc1ncc2[nH]cnc2n1 | 108 (inactive)
C[C@@]1(OC(=O)/C=C\c2ccccc2)C[C@H](O)[C@@]2(O)C=CO[C@H](OC3OC(CO)C(O)C(O)C3O)C12 (stereo not given in full) | 6.83 (inactive)
CO[C@@H]1[C@H](OC(N)=O)C(O)[C@H](Oc2ccc3c(O)c(NC(=O)c4ccc(O)c(CC=C(C)C)c4)c(=O)oc3c2C)OC1(C)C (stereo not given in full) | 8.33 (inactive)
C[N+](C)(CCCOc1ccccc1)c1ccccc1 | 5.92 (inactive)
C[C@@H](O)CCC[C@H](O)/C=C/[C@@H]1[C@@H](C/C=C\CCCC(=O)O)[C@@H](O)C[C@H]1O | 102 (inactive)
CCCCC[C@H](O)/C=C/C=C\C=C\[C@@H](O)C/C=C\CCCC(=O)O | 135 (inactive)
NCCCC(N)CC(=O)NC1CNC(=O)C(C2CC(O)N=C(N)N2)NC(=O)/C(=C/NC(N)=O)NC(=O)C(CO)NC(=O)C(CO)NC1=O (stereo not drawn) (ξβ3hOrn-[Dap]SS[ΔAla(Z-3-ureido)][X2]; lactam 1-C; configuration not given here) | 10.8 (inactive)
O=C(O)CCC[C@H](O)\C=C/C=C/C=C/[C@H](O)C/C=C\CCCCCO | 75.2 (inactive)
CCCCC[C@H](O)/C=C/[C@H]1OC(O)C[C@H](O)[C@@H]1C/C=C\CC(=O)O (stereo not given in full) | 117 (inactive)
N#CC(C#N)=C(N)/C(C#N)=C/c1cc(O)c(O)c(O)c1 | 82.2 (inactive)
CCC(C(=O)C(C)C(O)C(C)CCc1ccc(C)c(O)c1C(=O)O)[C@H]1O[C@](CC)([C@H]2CC[C@](O)(CC)[C@H](C)O2)C[C@@H]1C (stereo not given in full) | 24.1 (inactive)
CN(N=O)C(=O)NC1[C@@H](O)OC(CO)[C@@H](O)[C@H]1O (stereo not given in full) | 8.42 (inactive)
CCCCC/C=C\C[C@@H](O)/C=C/C=C/C=C/[C@@H](O)CCCC(=O)O | 77.1 (inactive)
Nc1ncn(C2O[C@H](CO)[C@H](O)[C@@H]2O)c(=O)n1 (stereo not given in full) | 0.083 (inactive)
CC(C)NCC1CCc2cc(CO)c([N+](=O)[O-])cc2N1 (stereo not given) | 28.3 (inactive)
